Inconclusive results are not listed. Active and inactive are the calls of the source. How the source made its calls, unless noted: active means hit-call score of the fitted dose curve at least 0.9, where 1 is the maximum; inactive means score below 0.9.
What was measured:
[1] = ATG_TAL_CIS: Attagene CIS-FACTORIAL HepG2 Assay for human TAL Basal Promoter (AID 2282966); settings: HepG2 Attagene cis-factorial TAL promoter reporter; actives raise or lower the signal;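 further: background control endpoint measuring basal TAL promoter reporter mRNA not a specific factor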
Outline: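 RT-PCR plus capillary electrophoresis quantifies reporter mRNA induction in transiently transfected HepG2 cells after 24 h chemical treatment. DMSO serves as negative control and baseline for bidirectional fitting.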

[2] = ATG_TGFb_CIS: Attagene CIS-FACTORIAL HepG2 Assay for human Transforming Growth Factor (TGF) (AID 2282967); settings: HepG2 Attagene CIS TGFb reporter, mRNA transcription; actives raise or lower the signal
Outline: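 HepG2 cells transiently transfected with cis-promoter-driven multiple reporter units measure endogenous TF activity; reporter mRNA quantified at 24 h by RT-PCR, FAM labeling, HpaI digestion and capillary electrophoresis. Bidirectional fit vs DMSO.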

[3] = ATG_VDRE_CIS: Attagene CIS-FACTORIAL HepG2 Assay for human Vitamin D Receptor Element (VDRE) (AID 2282968); settings: HepG2 VDRE cis-reporter transcription, actives raise or lower the signal
Outline: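 Reporter mRNA induction, quantified by capillary electrophoresis of fluorescently labelled RT-PCR products, was read 24 h after dosing HepG2 cells carrying transiently transfected cis-regulated reporter units; gain or loss relative to DMSO.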

[4] = molecular target: Nuclear receptor subfamily 1 group I member 3 (Homo sapiens) (UniProt Q14994); test: ATG_CAR_TRANS: Attagene TRANS-FACTORIAL HepG2 Assay for human Constitutive Androstane Receptor (CAR) (AID 2282969; active means hit-call score of the fitted dose curve at least 0.9, where 1 is the maximum;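 further: activators raise reporter mRNA above DMSO so AC50 marks induction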); settings: HepG2 Attagene TRANS-FACTORIAL CAR reporter
Outline: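 Readout is reporter mRNA induction, quantified by fluorescent primer extension and capillary electrophoresis after RT-PCR. Cells were HepG2 transiently carrying chimeric NR-Gal4 constructs with GAL4-UAS reporters, treated for 24 h; activity scored upward from DMSO.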

[5] = ATG_GAL4_TRANS: Attagene TRANS-FACTORIAL HepG2 Assay for GAL4 (Internal Marker) (AID 2282976; active means hit-call score of the fitted dose curve at least 0.9, where 1 is the maximum); settings: HepG2 Attagene TRANS GAL4 internal marker reporter
Outline: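 In transfected human HepG2 liver cells dosed 24 h, GAL4 reporter mRNA serves as a baseline marker. Detection by RT-PCR with fluorescent capillary electrophoresis, activity fitted upward relative to DMSO.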

[6] = molecular target: Oxysterols receptor LXR-beta (Homo sapiens) (UniProt P55055); test: ATG_LXRb_TRANS: Attagene TRANS-FACTORIAL HepG2 Assay for human Liver X Receptor beta (LXRb) (AID 2282981; active means hit-call score of the fitted dose curve at least 0.9, where 1 is the maximum); settings: HepG2 Attagene TRANS GAL4-LXRb reporter, mRNA
Outline: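 Transient transfection HepG2 (multiplexed RTUs, GAL4-UAS); NR-Gal4 chimera; 24 h exposure; RNA → RT-PCR → 6-FAM primer extension → HpaI → CE; increase vs DMSO.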

[7] = molecular target: Hepatocyte nuclear factor 4-alpha (Homo sapiens) (UniProt P41235); test: ATG_HNF4a_TRANS: Attagene TRANS-FACTORIAL HepG2 Assay for human Hepatocyte Nuclear Factor 4 alpha (HNF4a) (AID 2282982; active means hit-call score of the fitted dose curve at least 0.9, where 1 is the maximum); settings: HepG2 HNF4a transactivation reporter, mRNA readout
Outline: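 Readout is fluorescent reporter-transcript fragments resolved by capillary electrophoresis after RT-PCR from HepG2 cells dosed for 24 h. Cells carried transfected GAL4-UAS reporter constructs measuring exogenous NR-GAL4 chimera activity; DMSO served as baseline.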

[8] = ATG_M_06_TRANS: Attagene TRANS-FACTORIAL HepG2 Assay for M06 Transcription Factor (Internal Marker) (AID 2282983; active means hit-call score of the fitted dose curve at least 0.9, where 1 is the maximum;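 further: reporter transcript level by RT-PCR then capillary electrophoresis fluorescence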); settings: HepG2 Attagene TRANS M06 internal marker reporter
Outline: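 Cells: HepG2, transient multi-reporter transfection. Exposure: 24 h. Detection: RT-PCR, 6-FAM labelling, HpaI digestion (2 h, 37 °C), capillary electrophoresis. Baseline: DMSO.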

[9] = ATG_M_32_TRANS: Attagene TRANS-FACTORIAL HepG2 Assay for M32 Transcription Factor (Internal Marker) (AID 2282984; active means hit-call score of the fitted dose curve at least 0.9, where 1 is the maximum;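 further: transcript level of a background control reporter unit measured by RT-PCR and capillary electrophoresis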); settings: HepG2 Attagene TRANS M32 internal marker reporter
Outline: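 Measures reporter mRNA induction in human HepG2 liver cells after 24 h chemical treatment. Transcripts from transiently transfected GAL4-UAS reporter units are amplified, fluorescently labelled and sized by capillary electrophoresis; gain of signal relative to DMSO.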

[10] = molecular target: Transcriptional activator Myb (Homo sapiens) (UniProt P10242); test: ATG_Myb_CIS: Attagene CIS-FACTORIAL HepG2 Assay for human Myeloblastosis (Myb) Proto-Oncogene Transcription Factor (AID 2282986); settings: HepG2 Attagene CIS-FACTORIAL Myb reporter transcription; actives raise or lower the signal
Outline: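 Transiently transfected HepG2 cells carrying a multiplexed cis-promoter reporter set report endogenous Myb activity after 24 h compound exposure. Reporter mRNA is read by RT-PCR with capillary electrophoresis of fluorescent products, fitted bidirectionally against DMSO.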

[11] = molecular target: Nuclear respiratory factor 1 (Homo sapiens) (UniProt Q16656); test: ATG_NRF1_CIS: Attagene CIS-FACTORIAL HepG2 Assay for human Nuclear Respiratory Factor 1 (NRF1) Orphan Gene (AID 2282987); settings: HepG2 NRF1 cis-element reporter, Attagene multiplex; actives raise or lower the signal
Outline: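 HepG2 cells transiently transfected with multiple cis-regulated reporter units, exposed 24 h. Reporter mRNAs measured by RT-PCR, fluorescent labelling, HpaI digestion and capillary electrophoresis; bidirectional fitting against DMSO.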

[12] = molecular target: X-box-binding protein 1 (Homo sapiens) (UniProt P17861); test: ATG_Xbp1_CIS: Attagene CIS-FACTORIAL HepG2 Assay for human X-box Binding Protein 1 (XBP1) (AID 2282972); settings: HepG2 XBP1 cis-element reporter, Attagene multiplex; actives raise or lower the signal
Outline: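 HepG2 cells transiently transfected with cis-regulated multiple reporter transcription units; endogenous transcription factor activity measured 24 hours after chemical dosing. Reporter mRNA quantified by RT-PCR, 6-FAM primer extension, HpaI digestion and capillary electrophoresis; bidirectional fitting versus DMSO.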

[13] = molecular target: Oxysterols receptor LXR-alpha (Homo sapiens) (UniProt Q13133); test: ATG_LXRa_TRANS: Attagene TRANS-FACTORIAL HepG2 Assay for human Liver X Receptor alpha (LXRa) (AID 2282980; active means hit-call score of the fitted dose curve at least 0.9, where 1 is the maximum); settings: HepG2 Attagene TRANS reporter, LXRa transactivation
Outline: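 Chemical-induced reporter mRNA measured by RT-PCR with fluorescent labelling and capillary electrophoresis after 24 h dosing of transiently transfected HepG2 cells expressing exogenous NR-Gal4 chimeras; increases scored against DMSO baseline.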

[14] = molecular target: Nuclear receptor subfamily 4 group A member 2 (Homo sapiens) (UniProt P43354); test: ATG_NURR1_TRANS: Attagene TRANS-FACTORIAL HepG2 Assay for human Nuclear Receptor Related Protein 1 (NURR1) (AID 2282985; active means hit-call score of the fitted dose curve at least 0.9, where 1 is the maximum); settings: HepG2 Attagene TRANS reporter, mRNA readout
Outline: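 Transient transfection of HepG2, human liver cells, with multiple GAL4-UAS reporter transcription units. Cells dosed 24 h, RNA isolated, reverse-transcribed, PCR-amplified, FAM-labelled, HpaI-digested, sized by capillary electrophoresis. DMSO served as negative control.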

[15] = molecular target: Glucocorticoid receptor (Homo sapiens) (UniProt P04150); test: ATG_GR_TRANS: Attagene TRANS-FACTORIAL HepG2 Assay for human Glucocorticoid Receptor (GR) (AID 2282978; active means hit-call score of the fitted dose curve at least 0.9, where 1 is the maximum;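 further: activators score as hits since higher reporter transcript over DMSO is fitted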); settings: HepG2 Attagene TRANS GR reporter, mRNA transcription
Outline: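 HepG2 cells transiently transfected with GAL4-UAS reporter units and exogenous GR-Gal4 chimera, dosed 24 h. Reporter mRNA by RT-PCR, FAM labeling, HpaI digest and capillary electrophoresis; gain-of-signal fit versus DMSO.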

[16] = molecular target: Bile acid receptor (Homo sapiens) (UniProt Q96RI1); test: ATG_FXR_TRANS: Attagene TRANS-FACTORIAL HepG2 Assay for Farnesoid X Receptor (FXR) (AID 2282979; active means hit-call score of the fitted dose curve at least 0.9, where 1 is the maximum;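 further: hits raise reporter mRNA above DMSO so AC50 marks FXR activation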); settings: HepG2 Attagene TRANS FXR-GAL4 reporter transcription
Outline: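 Reporter transcripts from transfected HepG2 cells were measured 24 h after dosing, using RT-PCR with capillary electrophoresis of 6-FAM-labelled fragments. The read-out reflects activity of exogenous FXR-Gal4 chimera on GAL4-UAS units, with induction relative to DMSO.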

[17] = ATG_M_19_TRANS: Attagene TRANS-FACTORIAL HepG2 Assay for M19 Transcription Factor (Internal Marker) (AID 2282974; active means hit-call score of the fitted dose curve at least 0.9, where 1 is the maximum); settings: HepG2 Attagene TRANS-FACTORIAL M19 internal marker reporter
Outline: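 HepG2 transiently transfected with GAL4-UAS multiplex reporter constructs, exposed 24 h; reporter RNA quantified by RT-PCR, 6-FAM labeling, HpaI digestion and capillary electrophoresis; internal background marker fitted upward versus DMSO.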

[18] = molecular target: Estrogen-related receptor gamma (Homo sapiens) (UniProt P62508); test: ATG_ERRg_TRANS: Attagene TRANS-FACTORIAL HepG2 Assay for human Estrogen-Related Receptor gamma (ERRg) (AID 2282977; active means hit-call score of the fitted dose curve at least 0.9, where 1 is the maximum;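 further: hits increase reporter signal over DMSO so potencies reflect activators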); settings: HepG2 Attagene TRANS reporter, ERRg transactivation
Outline: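 HepG2 cells transiently transfected with multiplexed GAL4-UAS reporter units driven by chimeric NR-Gal4 proteins; 24 h exposure. Reporter mRNA quantified by RT-PCR, fluorescent labelling, HpaI digestion and capillary electrophoresis; gain of signal vs DMSO.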

Measured: outcome

Hepatocyte nuclear factor 4-alpha (Homo sapiens), sequence (P41235 whole entry, looked up, the tested form may be a part): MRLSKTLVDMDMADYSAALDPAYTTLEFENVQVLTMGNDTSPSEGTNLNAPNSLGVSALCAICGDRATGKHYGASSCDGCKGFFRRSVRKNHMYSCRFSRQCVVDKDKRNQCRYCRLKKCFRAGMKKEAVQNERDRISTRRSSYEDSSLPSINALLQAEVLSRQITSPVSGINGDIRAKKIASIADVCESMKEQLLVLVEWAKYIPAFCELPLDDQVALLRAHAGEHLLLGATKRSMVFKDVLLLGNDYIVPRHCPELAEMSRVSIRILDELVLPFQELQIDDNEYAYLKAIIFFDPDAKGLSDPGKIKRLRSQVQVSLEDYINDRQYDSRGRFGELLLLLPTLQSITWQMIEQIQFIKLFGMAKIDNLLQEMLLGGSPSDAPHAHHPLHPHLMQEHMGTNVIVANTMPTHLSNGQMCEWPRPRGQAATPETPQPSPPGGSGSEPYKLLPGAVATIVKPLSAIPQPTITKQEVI
Glucocorticoid receptor (Homo sapiens), sequence (P04150 whole entry, looked up, the tested form may be a part): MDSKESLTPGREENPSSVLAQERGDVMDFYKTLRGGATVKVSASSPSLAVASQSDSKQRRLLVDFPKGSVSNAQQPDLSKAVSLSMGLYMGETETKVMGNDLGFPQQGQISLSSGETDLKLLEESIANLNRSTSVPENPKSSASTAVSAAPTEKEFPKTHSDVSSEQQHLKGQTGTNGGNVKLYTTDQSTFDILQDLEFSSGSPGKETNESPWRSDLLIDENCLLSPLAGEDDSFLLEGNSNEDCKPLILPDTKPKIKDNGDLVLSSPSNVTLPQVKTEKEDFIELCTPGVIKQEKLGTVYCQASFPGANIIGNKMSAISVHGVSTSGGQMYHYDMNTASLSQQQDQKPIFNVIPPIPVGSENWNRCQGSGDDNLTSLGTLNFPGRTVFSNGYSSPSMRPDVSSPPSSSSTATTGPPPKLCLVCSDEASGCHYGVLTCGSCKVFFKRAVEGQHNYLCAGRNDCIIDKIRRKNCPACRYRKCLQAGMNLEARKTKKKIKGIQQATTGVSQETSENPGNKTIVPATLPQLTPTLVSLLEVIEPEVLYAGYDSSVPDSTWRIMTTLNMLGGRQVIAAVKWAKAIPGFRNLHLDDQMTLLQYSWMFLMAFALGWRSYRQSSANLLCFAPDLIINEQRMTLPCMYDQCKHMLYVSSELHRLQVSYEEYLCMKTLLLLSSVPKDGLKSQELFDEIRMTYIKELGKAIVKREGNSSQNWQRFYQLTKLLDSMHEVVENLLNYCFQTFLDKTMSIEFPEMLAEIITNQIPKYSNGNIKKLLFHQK
Transcriptional activator Myb (Homo sapiens), sequence (P10242 whole entry, looked up): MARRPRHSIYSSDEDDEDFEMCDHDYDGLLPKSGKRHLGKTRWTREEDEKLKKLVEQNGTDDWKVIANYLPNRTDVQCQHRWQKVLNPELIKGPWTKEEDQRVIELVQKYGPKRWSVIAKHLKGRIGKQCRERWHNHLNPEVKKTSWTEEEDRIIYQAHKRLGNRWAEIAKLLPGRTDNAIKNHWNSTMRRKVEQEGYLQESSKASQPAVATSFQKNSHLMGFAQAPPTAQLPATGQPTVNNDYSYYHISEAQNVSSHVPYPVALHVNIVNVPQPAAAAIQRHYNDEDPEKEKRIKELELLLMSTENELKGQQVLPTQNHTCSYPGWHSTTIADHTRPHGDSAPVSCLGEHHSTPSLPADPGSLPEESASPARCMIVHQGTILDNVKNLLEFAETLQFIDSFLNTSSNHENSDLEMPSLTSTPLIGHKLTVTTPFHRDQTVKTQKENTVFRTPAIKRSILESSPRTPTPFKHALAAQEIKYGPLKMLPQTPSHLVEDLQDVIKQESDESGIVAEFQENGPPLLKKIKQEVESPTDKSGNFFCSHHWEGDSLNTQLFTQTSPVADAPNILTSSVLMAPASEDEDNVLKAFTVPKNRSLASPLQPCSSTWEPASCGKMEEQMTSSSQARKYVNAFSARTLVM
Oxysterols receptor LXR-alpha (Homo sapiens), sequence (Q13133 whole entry, looked up, the tested form may be a part): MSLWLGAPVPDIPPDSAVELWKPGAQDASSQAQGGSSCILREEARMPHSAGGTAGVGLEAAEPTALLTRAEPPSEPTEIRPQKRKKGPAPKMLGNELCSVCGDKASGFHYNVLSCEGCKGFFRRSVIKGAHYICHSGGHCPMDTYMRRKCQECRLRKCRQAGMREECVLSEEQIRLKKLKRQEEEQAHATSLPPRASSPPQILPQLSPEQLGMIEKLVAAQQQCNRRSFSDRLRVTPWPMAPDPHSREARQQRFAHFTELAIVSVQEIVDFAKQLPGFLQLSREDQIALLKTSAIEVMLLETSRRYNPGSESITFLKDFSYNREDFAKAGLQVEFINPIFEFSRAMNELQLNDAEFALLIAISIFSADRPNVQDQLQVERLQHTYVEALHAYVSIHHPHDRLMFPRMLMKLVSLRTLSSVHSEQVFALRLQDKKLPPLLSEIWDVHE
X-box-binding protein 1 (Homo sapiens), sequence (P17861 whole entry, looked up): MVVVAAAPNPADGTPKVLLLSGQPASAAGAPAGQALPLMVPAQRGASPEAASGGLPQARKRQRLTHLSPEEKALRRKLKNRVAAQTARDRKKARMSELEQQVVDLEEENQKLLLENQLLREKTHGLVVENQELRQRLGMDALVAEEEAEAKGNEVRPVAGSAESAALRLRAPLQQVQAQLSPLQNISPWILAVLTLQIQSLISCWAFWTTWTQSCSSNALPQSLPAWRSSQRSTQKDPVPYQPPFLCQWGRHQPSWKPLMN
Nuclear receptor subfamily 4 group A member 2 (Homo sapiens), sequence (P43354 whole entry, looked up, the tested form may be a part): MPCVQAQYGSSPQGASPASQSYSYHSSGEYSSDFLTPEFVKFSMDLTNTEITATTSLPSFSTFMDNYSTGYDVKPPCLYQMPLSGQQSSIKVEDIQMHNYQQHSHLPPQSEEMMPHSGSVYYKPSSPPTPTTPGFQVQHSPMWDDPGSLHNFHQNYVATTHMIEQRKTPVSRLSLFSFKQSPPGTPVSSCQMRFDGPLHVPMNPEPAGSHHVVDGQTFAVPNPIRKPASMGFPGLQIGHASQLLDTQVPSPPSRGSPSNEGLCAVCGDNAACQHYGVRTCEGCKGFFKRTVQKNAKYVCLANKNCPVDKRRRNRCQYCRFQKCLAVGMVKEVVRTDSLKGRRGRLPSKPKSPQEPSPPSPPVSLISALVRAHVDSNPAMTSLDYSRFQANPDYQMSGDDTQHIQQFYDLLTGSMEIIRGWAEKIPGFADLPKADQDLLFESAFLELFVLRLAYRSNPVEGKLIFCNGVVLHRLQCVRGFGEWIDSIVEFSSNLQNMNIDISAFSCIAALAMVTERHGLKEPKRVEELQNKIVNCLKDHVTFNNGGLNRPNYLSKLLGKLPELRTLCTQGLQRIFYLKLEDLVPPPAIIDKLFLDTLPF
Bile acid receptor (Homo sapiens), sequence (Q96RI1 whole entry, looked up, the tested form may be a part): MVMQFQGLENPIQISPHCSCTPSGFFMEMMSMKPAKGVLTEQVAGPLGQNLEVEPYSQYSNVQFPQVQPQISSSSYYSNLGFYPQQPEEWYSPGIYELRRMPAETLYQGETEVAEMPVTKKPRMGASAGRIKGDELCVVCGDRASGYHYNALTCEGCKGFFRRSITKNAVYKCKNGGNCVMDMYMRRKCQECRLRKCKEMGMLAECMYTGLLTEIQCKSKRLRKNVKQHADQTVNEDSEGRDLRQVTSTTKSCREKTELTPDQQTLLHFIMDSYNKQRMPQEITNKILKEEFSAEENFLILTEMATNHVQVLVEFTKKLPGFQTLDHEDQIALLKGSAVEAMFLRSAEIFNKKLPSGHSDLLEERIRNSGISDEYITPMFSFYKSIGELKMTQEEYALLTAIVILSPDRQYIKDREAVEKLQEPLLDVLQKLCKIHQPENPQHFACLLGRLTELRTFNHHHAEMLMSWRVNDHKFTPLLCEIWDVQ
Oxysterols receptor LXR-beta (Homo sapiens), sequence (P55055 whole entry, looked up, the tested form may be a part): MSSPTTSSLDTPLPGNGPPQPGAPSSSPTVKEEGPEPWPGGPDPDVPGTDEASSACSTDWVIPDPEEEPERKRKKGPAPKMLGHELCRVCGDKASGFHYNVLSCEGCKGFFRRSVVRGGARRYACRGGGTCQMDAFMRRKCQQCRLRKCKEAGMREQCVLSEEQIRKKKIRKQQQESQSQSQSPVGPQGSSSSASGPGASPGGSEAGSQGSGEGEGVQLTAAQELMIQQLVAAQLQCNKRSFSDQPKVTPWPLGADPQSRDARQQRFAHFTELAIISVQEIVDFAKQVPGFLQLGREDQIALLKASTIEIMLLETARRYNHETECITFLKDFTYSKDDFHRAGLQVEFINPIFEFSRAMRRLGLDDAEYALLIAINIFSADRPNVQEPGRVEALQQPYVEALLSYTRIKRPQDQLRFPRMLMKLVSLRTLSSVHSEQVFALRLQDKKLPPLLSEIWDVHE
Nuclear respiratory factor 1 (Homo sapiens), sequence (Q16656 whole entry, looked up): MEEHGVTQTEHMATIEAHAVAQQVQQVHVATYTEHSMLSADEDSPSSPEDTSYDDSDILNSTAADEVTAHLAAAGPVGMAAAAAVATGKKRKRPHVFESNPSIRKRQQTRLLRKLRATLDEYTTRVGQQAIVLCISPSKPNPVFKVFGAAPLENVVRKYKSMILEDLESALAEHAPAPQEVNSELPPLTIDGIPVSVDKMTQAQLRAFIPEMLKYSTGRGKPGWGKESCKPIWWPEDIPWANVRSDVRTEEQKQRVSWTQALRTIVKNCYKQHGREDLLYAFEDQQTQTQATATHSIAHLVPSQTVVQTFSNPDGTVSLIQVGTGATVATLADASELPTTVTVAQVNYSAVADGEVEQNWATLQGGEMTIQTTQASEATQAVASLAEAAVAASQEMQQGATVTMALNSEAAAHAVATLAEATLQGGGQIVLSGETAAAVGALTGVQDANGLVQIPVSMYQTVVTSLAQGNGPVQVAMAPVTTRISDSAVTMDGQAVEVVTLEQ
Nuclear receptor subfamily 1 group I member 3 (Homo sapiens), sequence (Q14994 whole entry, looked up, the tested form may be a part): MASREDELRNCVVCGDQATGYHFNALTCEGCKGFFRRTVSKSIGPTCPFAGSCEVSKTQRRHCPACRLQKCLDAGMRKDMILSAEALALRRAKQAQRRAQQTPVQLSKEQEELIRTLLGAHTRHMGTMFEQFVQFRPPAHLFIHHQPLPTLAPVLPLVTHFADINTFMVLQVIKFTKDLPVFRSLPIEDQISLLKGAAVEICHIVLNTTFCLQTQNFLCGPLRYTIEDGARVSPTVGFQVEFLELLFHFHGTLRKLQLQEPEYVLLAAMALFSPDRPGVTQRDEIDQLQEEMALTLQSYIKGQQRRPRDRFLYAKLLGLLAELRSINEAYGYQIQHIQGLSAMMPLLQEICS

C=COCCOCCOCCOC=C
not listed: [12] | [13] | [14] | [15] | [16] | [17] | [18]
inactive: all other assays above

CC(C)=CCC/C(C)=C/COC=O
not listed: [4] | [15] | [16] | [17] | [18]
inactive: all other assays above

CC(C)=CCC[C@H](C)CC=O
not listed: [4] | [7] | [17] | [18]
inactive: all other assays above

CCC(=O)OCc1ccccc1
not listed: [4] | [5] | [6] | [7] | [10] | [16] | [18]
inactive: all other assays above

O=C(Cl)c1cccc(C(=O)Cl)c1
not listed: [4] | [6] | [13] | [15] | [16] | [17] | [18]
inactive: all other assays above

O=C1NC(=O)c2ccccc21
inactive: [1] | [2] | [3] | [12] | [5] | [16] | [13] | [8] | [10] | [11]

CC(C)(Oc1ccc(CCNC(=O)c2ccc(Cl)cc2)cc1)C(=O)O
not listed: [4] | [10] | [13] | [14] | [15] | [17] | [18]
inactive: all other assays above

C/C=C(\C)C(=O)OCc1ccccc1
not listed: [4] | [7] | [16] | [17]
inactive: all other assays above

CCCC1CCC(=O)O1 (stereo unspecified)
inactive: [1] | [2] | [3] | [12] | [5] | [13] | [8] | [14] | [10] | [11]

O=S(=O)(O)NC1CCCCC1
inactive: [1] | [2] | [3] | [12] | [17] | [7] | [10] | [11]

CCCCOCCOCCOCCOCCO
not listed: [4] | [6] | [15] | [16] | [17] | [18]
inactive: all other assays above

CSc1nnc(C(C)(C)C)c(=O)[nH]1
not listed: [4] | [6] | [8] | [13] | [14] | [15] | [18]
inactive: all other assays above
